TLR9-MyD88 inh – inhibitors of TLR9-MyD88 association in cells, primary screen, cell-based, CHO, BLA complementation, fluorescence. Toll-like receptor 9 (Homo sapiens) + Myeloid differentiation primary response protein …. CCF4 FRET ratio. inhibition, % at 4.98 µM. hit rate 0.21% among 340,000. AID 504734, 2011;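 active means inhibition above the mean over all tested compounds plus 3 SD, cut at about 21% in these data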;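 further: 0% = DMSO only wells and 100% = clavulanate BLA inhibitor control wells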
NOD2-RIPK2 inh – NOD2-RIPK2 binding disruptors in cells, primary screen, fluorescence, CHO cells, BLA complementation; CCF4 ratio; inhibition, % at 4.98 µM; hit rate 0.38% among 360,000; AID 624267, 2012; in the data active means inhibition above about 21%;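 further: 0% = vehicle only and 100% = reference blocker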
Mcl1-Bid inh – Mcl-1/Bid binding inhibitors, primary screen, biochemical, TR-FRET, 1536-well | Induced myeloid leukemia cell differentiation protein Mcl-1 (Homo sapiens), Q07820 | TR-FRET Mcl-1/Bid-Dy647 peptide binding | inhibition, % at 21.7 µM | hit rate 0.97% among 220,000 | AID 1021, 2008;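 active means compounds that cut the binding signal by more than half at the single screening dose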;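 further: His-tagged Mcl-1 with europium anti-His antibody binding Bid BH3 peptide; 0% = Mcl-1 plus peptide wells and 100% = peptide-only wells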
Target sequence (Q07820 whole entry, looked up): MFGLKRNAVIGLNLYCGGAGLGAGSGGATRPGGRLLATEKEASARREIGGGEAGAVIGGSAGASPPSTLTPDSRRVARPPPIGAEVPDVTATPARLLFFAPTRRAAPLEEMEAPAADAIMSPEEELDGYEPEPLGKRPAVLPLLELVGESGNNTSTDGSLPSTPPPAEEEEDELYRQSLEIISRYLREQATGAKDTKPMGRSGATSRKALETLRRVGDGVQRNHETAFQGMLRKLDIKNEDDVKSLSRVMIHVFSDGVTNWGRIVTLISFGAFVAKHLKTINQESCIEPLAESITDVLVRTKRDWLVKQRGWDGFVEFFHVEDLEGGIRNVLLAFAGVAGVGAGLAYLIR
Mcl1 Noxa PPI – Mcl-1/Noxa binding inhibitors, primary screen, biochemical, TR-FRET, 1536-well. Induced myeloid leukemia cell differentiation protein Mcl-1 (Homo sapiens), Q07820. TR-FRET Mcl-1/Noxa peptide binding, 2 h. inhibition, % at 21.7 µM. hit rate 1.5% among 220,000. AID 1022, 2008;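 active means compounds that cut the protein-peptide binding signal by more than 50% relative to plate controls in a single-dose test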;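 further: His-tagged Mcl-1 with rhodamine Noxa BH3 peptide and terbium anti-His antibody; 0% = Mcl-1 plus Noxa peptide wells and 100% = peptide-only wells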
TLR4 MyD88 comp – inhibitors of TLR4-MyD88 association in cells, primary screen, cell-based, HeLa CL3-4, BLA complementation, FRET ratio. Toll-like receptor 4 (Homo sapiens) + Myeloid differentiation primary response protein …. HeLa CL3-4 TLR4/MyD88 BLA complementation. inhibition, % at 8.4 µM. hit rate 0.18% among 200,000. AID 861, 2007; in the data active means inhibition above about 25%;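 further: 0% = vehicle and 100% = reference inhibitor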
Mcl-1 Bim block – inhibitors of Bim peptide binding to Mcl-1, primary screen, biochemical, bead-based flow cytometry, multiplex. Bim peptide-Mcl-1 binding. inhibition, % at 10 µM. hit rate 0.1% among 190,000. AID 1009, 2008; in the data active means inhibition above about 40%;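 further: 0% = no compound tracer wells and 100% = peptide blocker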
Numbers without * were called inactive. This is a sample that favours compounds with a hit; in the whole collection about 1.8% have one here.

`COc1ccc(C(=O)Nc2cccc(/C=C(\CCC(=O)O)c3nc4ccccc4s3)c2)cc1` gave TLR9-MyD88 inh -9, NOD2-RIPK2 inh -10, Mcl1-Bid inh -61 and Mcl1 Noxa PPI 85*.
Nc1ccc(Nc2ccccc2)c(Cl)c1 was read as TLR9-MyD88 inh 1, NOD2-RIPK2 inh -6, Mcl1-Bid inh -102, Mcl1 Noxa PPI 20, TLR4 MyD88 comp -1 and Mcl-1 Bim block -2.
Screening COc1ccc(C(=O)NC(=S)Nc2ccc(S(=O)(=O)Nc3cc(OC)ncn3)cc2)cc1 returned TLR9-MyD88 inh -7 and NOD2-RIPK2 inh -15.
For NC(=O)c1ccc[n+]([C@H]2O[C@@H](COP(=O)([O-])OP(=O)(O)OC[C@H]3O[C@@H](n4cnc5c(N)ncnc54)[C@H](O)[C@@H]3O)[C@H](O)[C@@H]2O)c1 the results were TLR9-MyD88 inh -9 and NOD2-RIPK2 inh -1.
Screening O=C(NCCCN1CCCC1=O)c1cn(-c2ccccc2)nc1-c1ccccc1 returned TLR9-MyD88 inh 5 and NOD2-RIPK2 inh -6.
COc1ccc(C2=CC3=C(Br)C(=O)C(C)(OC(=O)c4cccs4)C(=O)C3=CO2)cc1 (stereo not drawn) was read as TLR9-MyD88 inh 5 and NOD2-RIPK2 inh 5.
`O=C1c2ccccc2-c2onc3ccc(NCCCn4ccnc4)c1c23` gave Mcl1-Bid inh 60*, Mcl1 Noxa PPI -281, TLR4 MyD88 comp -3 and Mcl-1 Bim block 63*.
Screening Cc1cc(NC2CCCCC2)nc(-c2ccccc2O)n1 returned TLR9-MyD88 inh -1, NOD2-RIPK2 inh -10, Mcl1-Bid inh 52*, Mcl1 Noxa PPI 28, TLR4 MyD88 comp 10 and Mcl-1 Bim block -3.
O=C(CNC(=O)C1CC1)Nc1ccc(F)c(F)c1F was read as TLR9-MyD88 inh -1 and NOD2-RIPK2 inh -4.
CCOC(=O)c1nnn(-c2nonc2N)c1CN1CCc2ccccc2C1 was read as TLR9-MyD88 inh 0, NOD2-RIPK2 inh -1, Mcl1-Bid inh -17, Mcl1 Noxa PPI -6, TLR4 MyD88 comp -5 and Mcl-1 Bim block -5.
`O=C(CCN1CCN(c2ccccc2)CC1)N/N=C/c1ccc(O)c(O)c1O` gave TLR9-MyD88 inh 4, NOD2-RIPK2 inh -8, Mcl1-Bid inh -84, Mcl1 Noxa PPI 77*, TLR4 MyD88 comp 14 and Mcl-1 Bim block 9.
`O=C(CN1C(=O)CSCC1=O)Nc1ccc2c(c1)OCO2` gave TLR9-MyD88 inh -4, NOD2-RIPK2 inh -7, Mcl1-Bid inh -24, Mcl1 Noxa PPI 53*, TLR4 MyD88 comp 5 and Mcl-1 Bim block -5.
`COc1cc(N)c(Cl)cc1C(=O)OCC(=O)c1cccs1` gave TLR9-MyD88 inh 2 and NOD2-RIPK2 inh -10.
`O=C1CCCC2=C1C(c1ccc(O)c(O)c1)c1c(ccc3ncccc13)N2` (stereo not drawn) gave NOD2-RIPK2 inh -3, Mcl1-Bid inh -44, Mcl1 Noxa PPI 79*, TLR4 MyD88 comp 2 and Mcl-1 Bim block 7.
Screening N#Cc1cc(-c2ccccc2)nn1-c1ccccc1 returned TLR9-MyD88 inh 3, NOD2-RIPK2 inh 5, Mcl1-Bid inh 27, Mcl1 Noxa PPI 97*, TLR4 MyD88 comp 1 and Mcl-1 Bim block 5.
Screening CN(C(=O)c1ccc(S(=O)(=O)N2CCOCC2)cc1)C1CCS(=O)(=O)C1 (stereo not drawn) returned TLR9-MyD88 inh 1 and NOD2-RIPK2 inh 1.
O=C(NC(=S)NCc1cccnc1)c1ccc([N+](=O)[O-])cc1 was read as TLR9-MyD88 inh -1, NOD2-RIPK2 inh -15, Mcl1-Bid inh 71*, Mcl1 Noxa PPI 3, TLR4 MyD88 comp 1 and Mcl-1 Bim block -2.
`O=c1c(C(c2c(O)nc3n(c2=O)CCS3)c2cccc3ccccc23)c(O)nc2n1CCS2` gave TLR9-MyD88 inh -3, NOD2-RIPK2 inh -2, Mcl1-Bid inh -11, Mcl1 Noxa PPI 53*, TLR4 MyD88 comp -11 and Mcl-1 Bim block 1.
For COc1ccc(OC)c(NC(=O)CSc2nc3ccccc3c(=O)n2CC2CCCO2)c1 (stereo not drawn) the results were TLR9-MyD88 inh -10 and NOD2-RIPK2 inh -8.
NNC(=O)COc1ccccc1F was read as TLR9-MyD88 inh 13, NOD2-RIPK2 inh -4, Mcl1-Bid inh 3, Mcl1 Noxa PPI 9, TLR4 MyD88 comp -2 and Mcl-1 Bim block 47*.
For N#CCCn1nc(-c2ccccc2)c2ccccc2c1=O the results were TLR9-MyD88 inh 1 and NOD2-RIPK2 inh -5.
O=C(CN1C(=O)NC2(CCCCCCC2)C1=O)N1CCc2ccccc2C1 was read as TLR9-MyD88 inh -8, NOD2-RIPK2 inh -2, Mcl1-Bid inh -4, Mcl1 Noxa PPI 3, TLR4 MyD88 comp -6 and Mcl-1 Bim block 0.
`O=S(=O)(Nc1cccc(-n2cnnn2)c1)c1ccccc1C(F)(F)F` gave TLR9-MyD88 inh 8 and NOD2-RIPK2 inh -5.
Screening COc1cc(CNc2ccc(O)cc2)cc(Br)c1OCc1ccccc1F returned TLR9-MyD88 inh 3, NOD2-RIPK2 inh -22, Mcl1-Bid inh 95*, Mcl1 Noxa PPI 29, TLR4 MyD88 comp -12 and Mcl-1 Bim block -3.
COc1cccc(C(=O)OCC(=O)NC(C)CCc2ccccc2)c1O (stereo not drawn) was read as TLR9-MyD88 inh -4 and NOD2-RIPK2 inh 1.
For Cc1ccc(NS(=O)(=O)c2c(C)[nH]c(C)c2C(=O)N2CCCCC2)cc1F the results were TLR9-MyD88 inh 11 and NOD2-RIPK2 inh -6.
For COc1cc(NC(=O)COc2ccccc2[N+](=O)[O-])ccc1NC(=O)c1cccs1 the results were TLR9-MyD88 inh -9, NOD2-RIPK2 inh -1, Mcl1-Bid inh 16, Mcl1 Noxa PPI 57*, TLR4 MyD88 comp -18 and Mcl-1 Bim block -2.
For CCN(c1ccc(NS(=O)(=O)c2cc(Cl)ccc2Cl)cc1)C(C)C the results were TLR9-MyD88 inh -11, NOD2-RIPK2 inh 1, Mcl1-Bid inh -58, Mcl1 Noxa PPI 48, TLR4 MyD88 comp 10 and Mcl-1 Bim block -2.
Screening CCCOc1ncnc2c1[nH]c1ccccc12 returned TLR9-MyD88 inh -5, NOD2-RIPK2 inh -1, Mcl1-Bid inh -18, Mcl1 Noxa PPI 86*, TLR4 MyD88 comp -16 and Mcl-1 Bim block 0.
